What was measured:
Assay in all cases: DAPPL (digital affinity profiling via proximity ligation, sequencing); 10 mM Tris-HCl pH 7.5, 50 mM NaCl, 1 mM DTT, 4% glycerol, room temperature, 30 min; GST-TFs on glutathione beads, 16-mer random dsDNA library, 0.1% formaldehyde crosslink after washing; high values mean tight binding
FEV = target: T1, FEV (Homo sapiens, UniProt Q99581 1-238); details: protein: recombinant; tags: N-terminal GST; dsDNA, one strand shown
T1 sequence: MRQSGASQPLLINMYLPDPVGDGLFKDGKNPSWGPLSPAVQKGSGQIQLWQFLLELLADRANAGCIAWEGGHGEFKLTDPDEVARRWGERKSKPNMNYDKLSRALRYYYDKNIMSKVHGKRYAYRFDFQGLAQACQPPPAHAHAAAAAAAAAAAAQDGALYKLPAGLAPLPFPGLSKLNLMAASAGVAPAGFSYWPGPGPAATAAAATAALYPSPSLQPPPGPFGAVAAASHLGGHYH
In short: (§1)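 Binding signal is given per hexamer as its read frequency for a factor divided by its frequency in the tag-only sample. GST-fused human transcription factors were expressed in yeast, captured on glutathione beads, barcoded with DNA and pooled with that sample, then incubated with 200 nmole of a 16-mer random double-stranded DNA library in Tris/NaCl/DTT/glycerol buffer for 30 min at room temperature. The pools were then washed, crosslinked, proximity-ligated, amplified by PCR and sequenced on an Illumina NextSeq500.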

ETV5 = ETV5 (Homo sapiens, UniProt P41161 1-510); details: protein: recombinant; tags: N-terminal GST; dsDNA, one strand shown
In short: as §1

HSF1 = HSF1 (Homo sapiens, UniProt Q00613 1-529); details: protein: recombinant; tags: N-terminal GST; chain copies: 3; dsDNA, one strand shown
In short: as §1

SPIC = target: T2, SPIC (Homo sapiens, UniProt Q8N5J4 1-248); details: protein: recombinant; tags: N-terminal GST; dsDNA, one strand shown
T2 sequence: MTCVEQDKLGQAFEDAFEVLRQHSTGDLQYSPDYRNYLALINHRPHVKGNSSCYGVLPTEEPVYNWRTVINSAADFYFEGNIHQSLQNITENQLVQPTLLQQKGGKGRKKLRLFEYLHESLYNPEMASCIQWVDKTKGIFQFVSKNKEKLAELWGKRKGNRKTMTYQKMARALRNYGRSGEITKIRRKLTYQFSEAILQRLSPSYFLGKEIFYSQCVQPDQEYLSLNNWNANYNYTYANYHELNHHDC
In short: as §1

ELF4 = ELF4 (Homo sapiens, UniProt Q99607 1-663); details: protein: recombinant; tags: N-terminal GST; dsDNA, one strand shown
In short: as §1

ELK4 = target: T3, ELK4 (Homo sapiens, UniProt P28324-2 1-405); details: protein: recombinant; tags: N-terminal GST; dsDNA, one strand shown
T3 sequence: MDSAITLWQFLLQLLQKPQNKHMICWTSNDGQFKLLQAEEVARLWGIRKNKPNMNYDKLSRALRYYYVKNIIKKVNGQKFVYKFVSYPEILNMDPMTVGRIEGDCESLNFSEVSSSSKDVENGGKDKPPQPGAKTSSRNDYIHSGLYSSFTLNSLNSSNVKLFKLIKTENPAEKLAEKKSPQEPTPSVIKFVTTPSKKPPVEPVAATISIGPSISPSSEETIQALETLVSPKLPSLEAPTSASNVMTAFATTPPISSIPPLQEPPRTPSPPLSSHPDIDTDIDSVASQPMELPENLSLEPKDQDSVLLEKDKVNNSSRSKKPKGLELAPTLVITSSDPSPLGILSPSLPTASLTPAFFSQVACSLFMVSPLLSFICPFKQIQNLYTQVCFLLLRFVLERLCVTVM
In short: as §1

ETV2 = target: T4, ETV2 (Homo sapiens, UniProt O00321 1-342); details: protein: recombinant; tags: N-terminal GST; dsDNA, one strand shown
T4 sequence: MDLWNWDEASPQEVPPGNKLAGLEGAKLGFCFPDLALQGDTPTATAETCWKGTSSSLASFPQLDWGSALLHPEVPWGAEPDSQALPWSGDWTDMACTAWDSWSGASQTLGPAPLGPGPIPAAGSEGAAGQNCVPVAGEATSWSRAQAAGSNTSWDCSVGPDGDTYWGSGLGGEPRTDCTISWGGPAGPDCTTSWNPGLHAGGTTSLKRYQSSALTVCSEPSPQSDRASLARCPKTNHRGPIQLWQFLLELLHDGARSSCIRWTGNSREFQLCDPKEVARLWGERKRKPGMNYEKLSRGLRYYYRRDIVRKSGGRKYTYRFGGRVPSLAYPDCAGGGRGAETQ
In short: as §1

ELF3 = target: T5, ELF3 (Homo sapiens, UniProt P78545 1-371); details: protein: recombinant; tags: N-terminal GST; dsDNA, one strand shown
T5 sequence: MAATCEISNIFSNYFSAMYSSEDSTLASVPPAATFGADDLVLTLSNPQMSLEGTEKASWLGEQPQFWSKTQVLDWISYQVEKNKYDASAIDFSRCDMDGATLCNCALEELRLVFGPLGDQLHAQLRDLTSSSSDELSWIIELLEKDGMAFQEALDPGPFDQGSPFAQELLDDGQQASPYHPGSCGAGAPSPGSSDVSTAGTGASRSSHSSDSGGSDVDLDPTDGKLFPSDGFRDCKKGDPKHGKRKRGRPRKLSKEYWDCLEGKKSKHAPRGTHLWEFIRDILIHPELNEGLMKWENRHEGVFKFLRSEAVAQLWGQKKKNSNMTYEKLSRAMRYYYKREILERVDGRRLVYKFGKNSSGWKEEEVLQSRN
In short: as §1

CRX = CRX (Homo sapiens, UniProt O43186 1-299); details: protein: recombinant; tags: N-terminal GST; dsDNA, one strand shown
In short: as §1

ETV1 = ETV1 (Homo sapiens, UniProt P50549 1-477); details: protein: recombinant; tags: N-terminal GST; dsDNA, one strand shown
In short: as §1

ERF = target: T6, ERF (Homo sapiens, UniProt P50548 1-548); details: protein: recombinant; tags: N-terminal GST; dsDNA, one strand shown
T6 sequence: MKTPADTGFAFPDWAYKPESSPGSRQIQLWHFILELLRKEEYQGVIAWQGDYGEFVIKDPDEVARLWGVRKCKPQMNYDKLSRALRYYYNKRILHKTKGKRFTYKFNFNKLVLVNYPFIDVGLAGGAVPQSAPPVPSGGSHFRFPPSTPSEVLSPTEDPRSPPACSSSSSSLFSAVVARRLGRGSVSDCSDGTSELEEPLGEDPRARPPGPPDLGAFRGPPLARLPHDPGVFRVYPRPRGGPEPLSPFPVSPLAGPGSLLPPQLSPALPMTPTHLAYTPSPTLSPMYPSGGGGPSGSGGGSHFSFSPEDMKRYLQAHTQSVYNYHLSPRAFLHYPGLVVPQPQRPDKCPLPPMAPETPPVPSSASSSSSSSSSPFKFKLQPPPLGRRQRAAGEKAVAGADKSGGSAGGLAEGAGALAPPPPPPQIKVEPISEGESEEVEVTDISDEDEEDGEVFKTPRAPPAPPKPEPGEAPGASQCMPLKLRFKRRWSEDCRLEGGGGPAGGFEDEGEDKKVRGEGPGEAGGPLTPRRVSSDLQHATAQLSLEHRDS
In short: as §1

ETV3L = target: T7, ETV3L (Homo sapiens, UniProt Q6ZN32 1-361); details: protein: recombinant; tags: N-terminal GST; dsDNA, one strand shown
T7 sequence: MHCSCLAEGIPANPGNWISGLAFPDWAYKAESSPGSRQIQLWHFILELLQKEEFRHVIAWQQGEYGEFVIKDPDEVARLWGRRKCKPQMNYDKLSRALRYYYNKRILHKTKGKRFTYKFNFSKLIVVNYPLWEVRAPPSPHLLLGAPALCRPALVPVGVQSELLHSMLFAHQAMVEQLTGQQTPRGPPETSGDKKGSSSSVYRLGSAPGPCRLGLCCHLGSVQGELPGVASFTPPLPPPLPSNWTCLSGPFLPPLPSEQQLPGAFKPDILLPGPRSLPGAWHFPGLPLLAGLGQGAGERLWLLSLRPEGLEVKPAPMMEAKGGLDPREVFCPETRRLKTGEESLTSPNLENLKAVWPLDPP
In short: as §1

ETS2 = target: T8, ETS2 (Homo sapiens, UniProt P15036 1-469); details: protein: recombinant; tags: N-terminal GST; dsDNA, one strand shown
T8 sequence: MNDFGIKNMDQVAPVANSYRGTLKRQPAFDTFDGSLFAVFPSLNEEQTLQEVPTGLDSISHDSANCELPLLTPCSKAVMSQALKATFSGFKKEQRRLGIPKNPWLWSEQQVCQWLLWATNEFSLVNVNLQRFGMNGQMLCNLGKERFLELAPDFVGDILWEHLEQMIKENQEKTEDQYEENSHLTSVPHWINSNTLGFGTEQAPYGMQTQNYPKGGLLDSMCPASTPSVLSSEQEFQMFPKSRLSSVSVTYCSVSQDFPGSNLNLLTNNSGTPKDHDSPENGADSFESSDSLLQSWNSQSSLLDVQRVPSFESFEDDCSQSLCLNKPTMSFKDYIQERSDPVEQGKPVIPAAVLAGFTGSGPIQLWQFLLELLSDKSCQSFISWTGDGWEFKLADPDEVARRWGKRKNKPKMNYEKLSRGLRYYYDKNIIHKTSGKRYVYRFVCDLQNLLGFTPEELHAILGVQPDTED
In short: as §1

SPDEF = target: T9, SPDEF (Homo sapiens, UniProt O95238 1-335); details: protein: recombinant; tags: N-terminal GST; dsDNA, one strand shown
T9 sequence: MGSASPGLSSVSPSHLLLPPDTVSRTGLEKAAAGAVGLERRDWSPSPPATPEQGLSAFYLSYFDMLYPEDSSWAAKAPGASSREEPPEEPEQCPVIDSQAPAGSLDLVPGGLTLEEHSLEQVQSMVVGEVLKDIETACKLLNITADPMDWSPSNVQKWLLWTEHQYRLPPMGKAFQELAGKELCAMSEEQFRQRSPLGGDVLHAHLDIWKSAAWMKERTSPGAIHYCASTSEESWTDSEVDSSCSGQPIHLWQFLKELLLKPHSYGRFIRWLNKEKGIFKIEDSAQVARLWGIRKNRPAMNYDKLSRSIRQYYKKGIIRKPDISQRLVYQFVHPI
In short: as §1

ETV7 = target: T10, ETV7 (Homo sapiens, UniProt Q9Y603 1-341); details: protein: recombinant; tags: N-terminal GST; dsDNA, one strand shown
T10 sequence: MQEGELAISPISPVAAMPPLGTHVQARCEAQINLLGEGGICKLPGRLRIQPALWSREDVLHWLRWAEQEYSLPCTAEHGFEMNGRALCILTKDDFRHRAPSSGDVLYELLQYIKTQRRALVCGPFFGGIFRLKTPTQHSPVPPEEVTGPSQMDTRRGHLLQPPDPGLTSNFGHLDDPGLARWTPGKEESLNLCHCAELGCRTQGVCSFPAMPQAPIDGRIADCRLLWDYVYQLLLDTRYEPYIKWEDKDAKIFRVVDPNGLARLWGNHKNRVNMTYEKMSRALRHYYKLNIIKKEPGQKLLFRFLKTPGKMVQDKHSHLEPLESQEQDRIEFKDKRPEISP
In short: as §1

ELF5 = target: T11, ELF5 (Homo sapiens, UniProt Q9UKW6-2 1-255); details: protein: recombinant; tags: N-terminal GST; dsDNA, one strand shown
T11 sequence: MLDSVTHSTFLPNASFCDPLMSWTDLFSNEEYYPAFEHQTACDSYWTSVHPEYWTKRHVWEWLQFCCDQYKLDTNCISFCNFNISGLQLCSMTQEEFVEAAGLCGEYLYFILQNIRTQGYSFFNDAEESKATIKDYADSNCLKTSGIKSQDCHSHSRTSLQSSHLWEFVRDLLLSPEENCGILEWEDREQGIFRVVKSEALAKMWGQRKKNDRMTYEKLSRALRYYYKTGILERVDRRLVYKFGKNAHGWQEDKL
In short: as §1

ETV3 = target: T12, ETV3 (Homo sapiens, UniProt P41162-2 1-143); details: protein: recombinant; tags: N-terminal GST; dsDNA, one strand shown
T12 sequence: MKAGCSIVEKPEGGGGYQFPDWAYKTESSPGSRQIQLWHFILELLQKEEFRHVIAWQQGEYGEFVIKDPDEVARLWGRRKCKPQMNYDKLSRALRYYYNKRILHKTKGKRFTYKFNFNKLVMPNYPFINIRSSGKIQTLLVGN
In short: as §1

ETV6 = ETV6 (Homo sapiens, UniProt P41212 1-452); details: protein: recombinant; tags: N-terminal GST; dsDNA, one strand shown
In short: as §1

Chain of HSF1 (Q00613 whole entry): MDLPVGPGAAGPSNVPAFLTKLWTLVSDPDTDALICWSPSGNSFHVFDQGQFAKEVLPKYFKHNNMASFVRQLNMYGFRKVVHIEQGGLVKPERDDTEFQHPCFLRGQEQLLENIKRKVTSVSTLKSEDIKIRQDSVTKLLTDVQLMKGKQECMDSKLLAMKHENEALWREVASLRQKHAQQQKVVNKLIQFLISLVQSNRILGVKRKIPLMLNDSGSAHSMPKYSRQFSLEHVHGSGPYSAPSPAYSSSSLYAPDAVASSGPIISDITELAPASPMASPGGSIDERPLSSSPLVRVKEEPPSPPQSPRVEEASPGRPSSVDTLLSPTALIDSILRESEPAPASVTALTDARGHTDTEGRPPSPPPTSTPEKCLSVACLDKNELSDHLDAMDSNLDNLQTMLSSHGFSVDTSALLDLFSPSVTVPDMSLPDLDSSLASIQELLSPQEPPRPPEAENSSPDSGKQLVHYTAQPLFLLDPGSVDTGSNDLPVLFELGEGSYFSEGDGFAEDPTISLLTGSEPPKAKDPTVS
Chain of ETV5 (P41161 whole entry): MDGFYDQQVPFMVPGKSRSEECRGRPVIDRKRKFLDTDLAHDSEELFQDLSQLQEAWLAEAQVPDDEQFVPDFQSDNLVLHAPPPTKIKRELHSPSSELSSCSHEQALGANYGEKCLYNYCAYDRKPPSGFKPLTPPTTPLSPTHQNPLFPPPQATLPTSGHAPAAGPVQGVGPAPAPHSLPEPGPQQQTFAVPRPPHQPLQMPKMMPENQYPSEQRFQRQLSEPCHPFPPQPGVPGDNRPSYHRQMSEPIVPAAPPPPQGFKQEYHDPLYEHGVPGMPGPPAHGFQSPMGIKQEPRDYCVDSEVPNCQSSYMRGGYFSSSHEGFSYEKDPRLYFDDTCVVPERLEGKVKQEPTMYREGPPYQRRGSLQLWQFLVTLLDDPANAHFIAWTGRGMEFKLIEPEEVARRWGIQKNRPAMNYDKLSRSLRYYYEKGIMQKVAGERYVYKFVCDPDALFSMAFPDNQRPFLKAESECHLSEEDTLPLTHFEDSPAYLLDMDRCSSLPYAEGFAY
Chain of ETV1 (P50549 whole entry): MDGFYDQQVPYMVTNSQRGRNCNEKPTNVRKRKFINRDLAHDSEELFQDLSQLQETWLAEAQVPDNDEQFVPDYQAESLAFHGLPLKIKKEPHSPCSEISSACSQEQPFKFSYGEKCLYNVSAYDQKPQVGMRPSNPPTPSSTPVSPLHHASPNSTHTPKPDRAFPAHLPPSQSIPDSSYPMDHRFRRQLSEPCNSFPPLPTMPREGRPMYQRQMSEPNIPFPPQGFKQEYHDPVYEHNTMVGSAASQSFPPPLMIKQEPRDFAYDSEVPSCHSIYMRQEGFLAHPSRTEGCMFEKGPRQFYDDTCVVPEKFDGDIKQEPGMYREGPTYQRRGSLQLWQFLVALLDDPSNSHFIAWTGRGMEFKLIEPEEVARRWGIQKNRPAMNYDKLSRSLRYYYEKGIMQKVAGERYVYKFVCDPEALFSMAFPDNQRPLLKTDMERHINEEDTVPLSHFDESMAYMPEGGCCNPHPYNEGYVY
Chain of ELF4 (Q99607 whole entry): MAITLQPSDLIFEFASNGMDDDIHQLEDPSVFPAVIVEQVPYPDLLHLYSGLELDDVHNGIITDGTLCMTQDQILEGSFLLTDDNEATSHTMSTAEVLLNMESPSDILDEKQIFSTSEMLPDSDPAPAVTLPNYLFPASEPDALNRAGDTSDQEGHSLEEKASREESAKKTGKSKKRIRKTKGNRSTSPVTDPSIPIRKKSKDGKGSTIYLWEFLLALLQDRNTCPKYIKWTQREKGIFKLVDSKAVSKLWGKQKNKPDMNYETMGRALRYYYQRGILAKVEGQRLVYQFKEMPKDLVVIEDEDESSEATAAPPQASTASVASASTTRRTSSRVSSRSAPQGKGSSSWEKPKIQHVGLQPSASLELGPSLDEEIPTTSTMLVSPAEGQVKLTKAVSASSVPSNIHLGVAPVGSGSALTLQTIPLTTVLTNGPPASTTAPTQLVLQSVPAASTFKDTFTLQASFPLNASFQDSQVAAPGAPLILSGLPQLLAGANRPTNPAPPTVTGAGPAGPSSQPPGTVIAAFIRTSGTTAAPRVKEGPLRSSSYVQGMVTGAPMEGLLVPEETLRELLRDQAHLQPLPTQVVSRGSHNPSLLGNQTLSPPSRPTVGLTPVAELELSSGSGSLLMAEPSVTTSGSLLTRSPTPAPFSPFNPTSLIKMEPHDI
Chain of ETV6 (P41212 whole entry): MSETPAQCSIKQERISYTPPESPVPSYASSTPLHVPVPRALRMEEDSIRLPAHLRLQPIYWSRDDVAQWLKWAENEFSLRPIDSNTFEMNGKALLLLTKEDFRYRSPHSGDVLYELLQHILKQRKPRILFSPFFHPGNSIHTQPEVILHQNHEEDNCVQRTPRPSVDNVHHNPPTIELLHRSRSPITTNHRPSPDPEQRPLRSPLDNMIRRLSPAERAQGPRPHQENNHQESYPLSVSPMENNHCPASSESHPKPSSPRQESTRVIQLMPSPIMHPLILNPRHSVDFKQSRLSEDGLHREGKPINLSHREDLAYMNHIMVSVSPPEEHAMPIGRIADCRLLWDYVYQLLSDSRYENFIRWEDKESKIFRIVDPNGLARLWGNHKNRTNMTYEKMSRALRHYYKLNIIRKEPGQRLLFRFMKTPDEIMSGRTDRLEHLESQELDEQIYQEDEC
Chain of CRX (O43186 whole entry): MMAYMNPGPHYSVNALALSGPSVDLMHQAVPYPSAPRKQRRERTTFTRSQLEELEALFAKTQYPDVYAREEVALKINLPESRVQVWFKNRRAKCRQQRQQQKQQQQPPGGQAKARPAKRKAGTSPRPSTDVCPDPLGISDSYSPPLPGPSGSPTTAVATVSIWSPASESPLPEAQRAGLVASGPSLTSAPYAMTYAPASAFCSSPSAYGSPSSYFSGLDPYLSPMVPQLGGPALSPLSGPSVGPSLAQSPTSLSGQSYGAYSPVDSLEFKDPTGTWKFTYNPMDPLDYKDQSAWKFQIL

With CTACTG the binding signal (FEV) was 1.33 fold enrichment (6-mer frequency, TF over GST control), the binding signal (ETV5) was 1.35 fold enrichment (6-mer frequency, TF over GST control) and the binding signal (HSF1) was 1.24 fold enrichment (6-mer frequency, TF over GST control). The binding signal (SPIC) was 1.32 fold enrichment (6-mer frequency, TF over GST control), the binding signal (ELF4) was 1.26 fold enrichment (6-mer frequency, TF over GST control) and the binding signal (ELK4) was 1.26 fold enrichment (6-mer frequency, TF over GST control). For the same sequence, the binding signal (ETV2) was 1.4 fold enrichment (6-mer frequency, TF over GST control), the binding signal (ELF3) was 1.3 fold enrichment (6-mer frequency, TF over GST control) and the binding signal (CRX) was 1.08 fold enrichment (6-mer frequency, TF over GST control). For the same sequence, the binding signal (ETV1) was 1.3 fold enrichment (6-mer frequency, TF over GST control), the binding signal (ERF) was 1.4 fold enrichment (6-mer frequency, TF over GST control) and the binding signal (ETV3L) was 1.37 fold enrichment (6-mer frequency, TF over GST control). For the same sequence, the binding signal (ETS2) was 1.34 fold enrichment (6-mer frequency, TF over GST control), the binding signal (SPDEF) was 1.21 fold enrichment (6-mer frequency, TF over GST control) and the binding signal (ETV7) was 1.26 fold enrichment (6-mer frequency, TF over GST control). The binding signal (ELF5) was 1.32 fold enrichment (6-mer frequency, TF over GST control), the binding signal (ETV3) was 1.16 fold enrichment (6-mer frequency, TF over GST control) and the binding signal (ETV6) was 1.24 fold enrichment (6-mer frequency, TF over GST control).

Reference: article PMC7862700, “An all-to-all approach to the identification of sequence-specific readers for epigenetic DNA modifications on cytosine”
